This is a sample that favours compounds with a hit; in the whole collection about 17% have one here.
TDP1 cell noCPT – qHTS for Inhibitors of human tyrosyl-DNA phosphodiesterase 1 (TDP1): qHTS in cells in absence of CPT; 15% of 420,000 active; Potency, µM (doses to about 46.2 µM), most hits filed as inhibitors; DT40 Tdp1-/- hTDP1 cells, no CPT, ATP luminescence, 48 h; further: nearly all actives have a fitted effect of over 55% in size
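A cellular qHTS used chicken DT40 cells lacking endogenous Tdp1 but carrying stably transfected human TDP1. Compounds were applied without camptothecin, and cell growth kinetics were judged by ATP-dependent luminescence after ≥48 hr.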
DT40 TDP1 CPT – DT40-hTDP1 cell growth loss with CPT. chicken DT40 Tdp1-/-;hTDP1 cells + 20 nM CPT, ATP luminescence, 48 h. Potency, µM (titrated, usually from 46.2 µM), actives largely listed as inhibitors. 12% of 420,000 active. AID 686979; further: nearly all actives have a fitted effect of over 55% in size
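Chicken DT40 Tdp1-/- cells complemented with human TDP1, 400 cells/well, exposed to compounds plus 20 nM camptothecin for at least 48 h at 37 C; viability read as ATP content by CellTiter-Glo luminescence.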
ClpP mod – qHTS Assay for Activators of ClpP. ATP-dependent Clp protease proteolytic subunit (Bacillus subtilis (strain 168)), P80244. purified B. subtilis ClpP, FRET peptide cleavage, 20 min. Potency, µM (top dose mostly 57.5 µM). 1.9% of 340,000 active; active means well fitted falling curve with a large enough effect; inconclusive means small, poorly fitted or top-dose-only effect; inactive means no such curve, though single readings can be large or run the other way; further: the source files actives as falling curves though it sought activators and does not explain the sign; nearly all actives have a fitted effect of over 65% in size
Target sequence (P80244 whole entry, looked up): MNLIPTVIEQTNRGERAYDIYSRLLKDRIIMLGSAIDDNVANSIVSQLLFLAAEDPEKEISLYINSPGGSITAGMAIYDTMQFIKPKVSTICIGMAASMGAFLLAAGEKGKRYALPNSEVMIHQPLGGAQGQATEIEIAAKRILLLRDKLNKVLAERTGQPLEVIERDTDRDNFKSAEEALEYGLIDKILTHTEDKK
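ClpP 10 microg/mL final, pH 8 Tris/KCl buffer with BSA, glycerol, Tween-20; compound pinned in; FRET-FV substrate; RT 20 min; Ex320/Em430; ΔFRET vs ADEP 5.8 microM, DMSO, no enzyme.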
TDP1 inh – TDP1 (human) enzyme inhibition; Q9NUW8; recombinant TDP1, AlphaScreen DNA substrate cleavage; Potency, µM (highest dose often 130 µM), most hits filed as inhibitors; 0.28% of 350,000 active; AID 485290; further: nearly all actives have a fitted effect of over 40% in size
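Recombinant E. coli-expressed Tdp1 (1 nM) preincubated with compound 15 min at RT, then 5'-biotin/3'-phosphotyrosine-FITC DNA substrate (15 nM) added for 5 min. AlphaScreen beads (10 ug/ml) added, 10 min RT; tyrosine-FITC cleavage read as signal loss.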
Numbers stand for hits; – = inactive; ? = inconclusive; · = no result given; [ ] = another dose, or the depositor's remark. Unless noted, the call rests on the fitted dose curve; in most records, active means well fitted curve in the direction sought with a large enough effect; inconclusive means small, poorly fitted or top-dose-only effect, or another doubt; inactive means no such curve, though single readings can be large; an effect the other way counts as inactive or inconclusive.

SMILES	TDP1 cell noCPT	DT40 TDP1 CPT	ClpP mod	TDP1 inh
COc1ccc(OC)c(-c2csc(N(C)C(=O)Cc3ccccc3)n2)c1	–	–	·	–
O=C(O)CNS(=O)(=O)c1ccc(C2CCCCC2)cc1	–	–	·	–
CCC(C)Sc1ccc([C@H]2N[C@@](C)(C(=O)OC)[C@H]3C(=O)N(CC)C(=O)[C@@H]23)cc1 (stereo partly specified)	18µM	16µM	–	–
Cc1onc(-c2c(Cl)cccc2Cl)c1C(N)=O	–	?	–	–
O=C(Nc1ccccc1)c1cc(C2CCCCN2C(=O)CCCc2ccccc2)on1 (stereo unspecified)	?	?	–	·
CCn1c(SCC(=O)Nc2cccc(OC)c2)nc2c(c1=O)SCC2	–	–	–	·
COc1ccc(/C=N\NC(=O)C2COc3ccccc3O2)cc1O (stereo unspecified)	?	15µM	–	–
COc1cccc2cc(C(=O)NCC3CCCO3)c(=O)oc12 (stereo unspecified)	–	–	–	–
CC(C)N(C(=O)c1nn(C)c2c1CSc1ccccc1-2)C1CCCCC1	10µM	21µM	–	–
COc1cc(NC(=O)COCc2cc(-c3ccc(F)cc3)on2)cc(OC)c1OC	9.2µM	13µM	–	–
O=C(Nc1cccc([N+](=O)[O-])c1)C1C2CC/C=C\CCC21 (stereo unspecified)	18.4µM	–	·	–
COCCn1c(N)c(C(=O)NCc2cccs2)c2nc3ccccc3nc21	–	–	32µM	?
COc1cc(NC(=O)Cn2c(-c3ccccc3)cc(C(C)=O)c2C)cc(OC)c1	16.4µM	20.6µM	–	–
COc1ccc(C(C)NC(=O)C2CCN(CCOc3ccc(Cl)cc3Cl)CC2)cc1OC (stereo unspecified)	23µM	23µM	–	·
CCC1CN(C(=O)NCc2ccc(F)cc2)c2cc(Cl)ccc2O1 (stereo unspecified)	?	?	–	–
Cc1ccc(S(=O)(=O)N/N=C\c2ccc([N+](=O)[O-])o2)cc1C	?	18µM	–	–
COc1cc(NC(=O)C/C(C)=N/NC(=O)c2cccs2)c(OC)cc1Cl	–	–	·	–
O=C(NCc1ccco1)c1cccnc1-c1nc2ccccc2s1	29µM	21µM	?	–
COC(=O)C1=C(C)NC2=C(C(=O)c3ccccc32)C1c1cccc(OC)c1 (stereo unspecified)	–	–	–	·
COc1ccc2c(c1)c(C(=O)N/N=C/c1ccc(O)c(O)c1)c(C)n2C	26µM	?	–	–
Cn1c(/C(C#N)=C/c2ccccc2Br)nc2ccccc21	12µM	15µM	–	–[12.3 µM]
Oc1ccc(C=NNC(=S)Nc2cccnc2)nc1	20.6µM	16.4µM	?	·
CCN1CCC(N(Cc2cccc(OC)c2)C(=O)Nc2ccc(C)cc2Cl)CC1	18.4µM	?	–	–
Cc1ccc(NC(=S)N2CCN(c3ncccn3)CC2)c(C)c1	–	–	–	–
O=C1CN(CC(=O)NC2CCCc3ccccc32)CCN1 (stereo unspecified)	–	–	–	·
SMILES	TDP1 cell noCPT	DT40 TDP1 CPT	ClpP mod	TDP1 inh
CC(=O)N1CCC2(CCCN(c3cccc(-c4ccccc4)c3)C2)CC1	?	16µM	·	·
COc1ccc(C(=O)NC2CCCc3c2cnn3-c2ccccc2F)cc1OC (stereo unspecified)	1.6µM	5.2µM	–	–
CC12CCC(=O)C=C1CCC1C2C(=O)CC2(C)C1CCC2(O)C(=O)CO (stereo unspecified)	–	–	·	–
Cc1c(C(=O)OC2CCCCC2)[nH]c2c1C(=O)CC(c1ccc(F)cc1)C2 (stereo unspecified)	?	?	–	–
Cn1nnnc1SCCNCc1ccccc1OCc1ccc(Cl)cc1Cl	9.2µM	18µM	–	–
Cc1ccc(S(=O)(=O)CCC(=O)OCC(=O)Nc2ccc(N3CCOCC3)cc2)cc1	–	–	–	·
COc1cccc(COC(=O)c2nn(-c3ccccc3)nc2N)c1	–	–	–	–
Cc1nonc1C1CCCN1C(=O)c1cc(COc2ccc(F)cc2Cl)on1 (stereo unspecified)	?	?	–	–
Cn1nc(C(=O)N2CCN(c3ccccc3)CC2)c2c1-c1ccccc1SC2	–	–	–	–
Cc1oc2ncnc(N3CCOCC3)c2c1C(=O)N(Cc1ccccc1)C(C)C	–	–	–	–
O=C(NCC1CCCN(C(=O)c2cscn2)C1)c1ccc(-c2ccccc2)cc1 (stereo unspecified)	20.6µM	–	·	–
Cc1nn(C)c2c1c(C(F)(F)F)cc(=O)n2C(C)C(=O)NCCc1ccc(Cl)cc1 (stereo unspecified)	?	14.6µM	?	–
Cc1ccc(C(=O)C2CC2)cc1C	–	–	–	·
S=c1[nH]c(-c2ccccc2)cn1/N=C/c1ccc(Br)cc1	4.61µM	3.66µM	·	–

Compound activity from PubChem.
